Source: PubChem BioAssay (National Center for Advancing Translational Sciences (NCATS))
Pf Dd2 growth: Plasmodium falciparum Dd2 growth inhibition; Potency, µM (series often up to 28.9 µM), for inactives: at the top dose activity, negative = inhibition, hits mostly inhibitors; AID 1347417; actives 4.3% (n = 120,000); P. falciparum Dd2 growth, SYBR Green, 72 h; active = well fitted inhibition curve with a large enough effect;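 also: plate controls were DMSO vehicle for no effect and reference drug for full effect; nearly all actives have a fitted effect of over 65% in size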
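Infected erythrocytes (Dd2, 0.3% parasitemia, 2.5% hematocrit final) are added to compound in RPMI-1640/Albumax II medium, grown 72 h at 37C in low oxygen, then lysed with saponin/Triton-X containing SYBR Green and read by fluorescence.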
* = called active by the depositor; i = inactive; [ ] = remark or other dose. Only a selection was taken, and hits are over-represented in it overall. Potency is read from the fitted curve at half-maximal effect.

SMILES | Pf Dd2 growth
COc1cc(-c2[nH]ncc2CN2CCCCC2c2nccs2)cc(OC)c1OC (stereo not given) | -22.0%
CCN1CCC(CCNC(=O)C2N(C(C)C)C(=O)C23CCCCC3)CC1 (stereo not given) | 16.5%
O=C(C1CCC(Cn2c(=O)c3sccc3n(Cc3cccc(F)c3)c2=O)CC1)N1CCCCC1 (stereo not given) | 8.91µM*
N#Cc1cccc(C(=O)NC2CCc3n[nH]c(=O)n3CC2)c1 (stereo not given) | i
O=C(NCc1ccnc2[nH]ccc12)C1CCCC1 | 5.3%[44.1 µM]
O=C(c1cccc(Cl)c1)N1CCN(C(=O)c2nnn3c2COC(c2ccc(F)cc2)C3)CC1 (stereo not given) | -0.5%
COc1ccc(Nc2c3c(nc4ccc(NC(=O)/C=C/c5cccc(OC)c5OC)cc24)CCCC3)cc1OC | 3.98µM*
COc1ccc(NC(=O)N2CCc3nc4cc[nH]n4c(=O)c3C2)cc1 | 25.1%[5.79 µM]
Cn1cc(C(=O)N2CCCC(Cc3noc(-c4ccncc4)n3)C2)cn1 (stereo not given) | 10.8%
COc1nccnc1NC1CCN(C(=O)Cc2cccs2)CC1 | i[5.79 µM]
CN(C)C[C@@H]1CN(C)C[C@H]1NS(=O)(=O)c1ccc2c(c1)CCCC2 | 3.16µM*
Cc1cc(NC(=O)CCc2nc3cccnc3n2Cc2cccs2)ccc1Br | 84.9%[5.79 µM]
COc1ccc(C2N=C(N)Nc3nc4ccccc4n32)c(OC)c1OC (stereo not given) | -19.6%
O=C1NCC2(CCN(CC3CCCCC3)CC2)Oc2ccccc21 | 3.4%
COc1ccc(OCC2CCCN(C(=O)c3cn(C4CCCCC4)nn3)C2)cc1 (stereo not given) | -16.1%
CCc1noc(C)c1C(=O)N1C[C@@H](C(=O)O)C[C@@H](C(=O)N2CCCC2)C1 | 3.8%
COc1cccc(-c2cc(-c3c(C)noc3C)cc3c2C(=O)N(C)C3=O)c1OC | i
Cc1noc2c(-c3cccc(O)c3)cc(-c3ccccc3)nc12 | -28.0%[44.1 µM]
O=C(CC(c1ccc(F)cc1)c1cn(Cc2ccccc2)c2ccc([N+](=O)[O-])cc12)N1CCOCC1 (stereo not given) | 0.178µM*
COc1cccc(-c2nc(SCc3ccc(C)cc3)n3[nH]c(=O)cc3n2)c1 | i
COCC1CN(C)CC12CCN(S(=O)(=O)c1cnc[nH]1)CC2 (stereo not given) | -14.9%
CN1C(=O)C(Cc2nc(-c3ccc4nc[nH]c4c3)no2)N(C)C1=O (stereo not given) | -12.6%
C[S+](=O)([O-])c1ccc(-c2nc(C(=O)N3CCCC3)n3ccncc23)cc1 | 12.6µM*
CC(C)(C)C(=O)N1CCC2(CC1)C(=O)N(CC(=O)Nc1cccc(Cl)c1)CN2c1ccccc1 | 3.98µM*
O=C(CC1CCCC1)Nc1ccc2ncnc(N3CCCCC3)c2c1 | -3.1%
SMILES | Pf Dd2 growth
Cc1nc([C@@H]2CN(C(=O)c3cscn3)C[C@H]2C(N)=O)n[nH]1 | 1.3%
CN1CCC(N2CCN(C(=O)C3CCOCC3)CC2)C1=O (stereo not given) | -1.7%
COc1ccc(CN2Cc3[nH]cnc3C[C@H]2C(=O)NCc2ccc(Cl)cc2)c2ccccc12 | i
COCCCNC(=O)c1cn2ccnc(-c3ccc(OC)cc3)c2n1 | -10.2%
COc1ccccc1NC(=O)C(=O)c1cc(C)n(-c2cc(C)cc(C)c2)c1C | 23.8%
Cc1ccc(NC(=O)C2Cc3ccccc3N2C(=O)c2ccccc2)cc1Cl (stereo not given) | 42.8%
O=C(N[C@@H]1CN(C(=O)Nc2cccc(C(F)(F)F)c2)CCC[C@H]1O)c1ccc(OCc2ccccc2)cc1 | 7.08µM*
Cn1ccnc1CN1CCCC(CCc2ccccc2)C1 (stereo not given) | 11.2µM*
CS(=O)(=O)N1CCCCCNC(=O)CC1c1ccccc1 (stereo not given) | 0.0%
CC1=C[C@@H](CNC(=O)c2cncnc2)[C@H](C(C)C)C[C@H]1CC(=O)N(C)Cc1ccccc1 | -25.2%[44.1 µM]
COc1cc(NC(=O)N2CC(c3noc(-c4ccccc4)n3)C2)cc(OC)c1OC | i
CCC(C)NC(=O)CCSc1nc(-c2ccc(OC)cc2)cc(C(F)(F)F)n1 (stereo not given) | 11.2µM*
O=C(N1CCCCC1)C1(CCO)CC12CCOCC2 (stereo not given) | 25.3%
O=C(CCCc1ccccc1)NCC(=O)N1CCN(c2ccccn2)CC1 | i
CCN(CC)C(=O)c1csc(N2CCN(c3cccc(Cl)c3)CC2)n1 | i
CCOc1ccc(-c2nnc(SCC(=O)Nc3ccc(C)cc3C)o2)cc1 | 15.5%
CC1CCC(NC(=O)c2ccc3c(c2)N(Cc2ccccc2F)C(=O)c2ccccc2S3=O)CC1 (stereo not given) | 10µM*
COCCNC(=O)[C@H]1C[C@H](Oc2ccccc2)CN1S(=O)(=O)c1c(C)noc1C | -8.6%
Cc1ccc(Cl)cc1N1CCN(C(=O)CCC(=O)Nc2ccc3nc(N4CCC(C)CC4)cc(C)c3c2)CC1 | 3.55µM*
COCc1cc(NCc2cccnc2Oc2cccc(C(F)(F)F)c2)ncn1 | -19.9%
CCc1noc(-c2cn(C3CCN(C(=O)c4ccc5c(c4)OCO5)C3)nn2)n1 (stereo not given) | i
Cn1c2ccccc2c2cnn(CC(=O)NCc3ccc(Cl)cc3)c(=O)c21 | 22.1%
Cc1noc(C)c1S(=O)(=O)N1CCCCCCNC(=O)CC1 | 3.5%
O=C(Nc1cccc2ccccc12)O[C@@H]1CO[C@H]2[C@@H]1OC[C@@H]2NC(=O)C1CCC1 | 16.5%[44.1 µM]
Cc1ccc(CCNC(=O)c2cc3sccc3n2Cc2ccc(C)cc2)cc1 | i
SMILES | Pf Dd2 growth
Cc1ccc(C(=O)N2CCC(n3nccc3NC(=O)C3CCOC3)CC2)cc1C (stereo not given) | 8.4%
CN(C)C(=O)c1cc(-c2ccc(S(C)(=O)=O)cc2)c2cnn(C)c2n1 | 7.6%
Cc1ccc(CC(=O)N[C@@H]2CN(c3ccncn3)C[C@H]2CN(C)C)cc1 | 7.0%
CC(C)CNC(=O)N1CCC2(CC1)CC(C(=O)N1CCOCC1)N(C)C2 (stereo not given) | 6.3%
COCCn1c(=O)n([C@H]2CCCN(C(=O)CC(C)C)C2)c2ncccc21 | -5.7%
CC1=C(C(=O)Nc2ccc(C)cc2)C(c2ccc(Cl)cc2)n2nnnc2N1 (stereo not given) | -26.7%
O=C(NC[C@H]1Cn2ccnc2CO1)NC1CCCCC1 | -19.9%[44.1 µM]
COc1ccc(N2CC3(C2)CN(c2ccccc2)C(=O)O3)cc1OC | 23.8%[44.1 µM]
CN(C)C[C@@H]1CN(c2ncccn2)C[C@H]1NC(=O)c1cnccn1 | 3.5%
COc1cccc(C(=O)N2C(C(=O)NC(C)C)COC23CCN(C(=O)c2ccc(F)cc2)CC3)c1 (stereo not given) | -9.1%
CCOC(=O)c1sc(N2C(=O)c3oc4cc(C)c(C)cc4c(=O)c3C2c2cccc(O)c2)nc1C (stereo not given) | -4.0%
COCCOCC(=O)N1CCOc2ccc(CN3CCc4ccccc4C3)cc2C1 | 11.2µM*
O=C(CCc1ccccc1)N1CCC2(CC1)CC(OCC1CC1)CCO2 (stereo not given) | 6.3%
